Giardia kill: kills Giardia lamblia; Giardia lamblia trophozoite viability; activity change, % at 7.66 µM, hits read low; actives 0.15% (n = 340,000); AID 540267; in the data active = activity change below about -80%; inconclusive = between about -30% and that limit;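 also: parasites exposed to compound for two days anaerobically before the ATP read; % is scaled to controls: 0 for no effect and ±100 for the full control effect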
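Killing of trophozoites was scored by loss of ATP luminescence after a 48 hrs anaerobic exposure to compounds at 37 deg C, using 100 cells per well.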
p53 reactivator: restores transcriptional activity of mutant p53; H1299 p53-A138V BP100-luciferase reporter, luminescence, 24 h; Potency, µM (series often up to 92.2 µM), inactives show at the top dose activity change, positive = activation, usual class: activators; actives 0.063% (n = 320,000); AID 504706; also: potency is read from the fitted curve at half-maximal effect; % of control where 0% means no effect; nearly all actives have a fitted effect of over 45% in size
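p53-null H1299 cells stably carrying temperature-sensitive p53-A138V and a BP100-luciferase reporter were pinned with compounds (4-point, 1:5 series) and held 24 hrs at 37 deg C. Luminescence was read 10 min after detection reagent.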
BRCA1 expr up: BRCA1 expression activation; actives 1.1% (n = 380,000); MCF7-BRCA1-FFLuc reporter, luminescence, 48 h; response scale: scaled: vehicle 0%, 10 µM genistein 100%; AID 624202; Potency, µM (top dose mostly 46.1 µM), for inactives: top-dose activation, most hits filed as activators; also: potency is read from the fitted curve at half-maximal effect; nearly all actives have a fitted effect of over 80% in size
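MCF7-BRCA1-FFLuc cells, 2000/well in phenol-red-free MEM, attached 2 h then treated 48 h at 37 C. Luciferase luminescence read 15 min after reagent; normalized to genistein maximum activation (10microM) and DMSO, concentration-response fitted.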
RORgamma inh: inhibitors of mouse ROR gamma transcriptional activity | Drosophila S2 Gal4-RORgamma UAS-luciferase reporter, 20 h | actives 5.4% (n = 310,000) | Potency, µM (series often up to 53.6 µM), without a hit: top-dose activity change, negative = inhibition, actives largely listed as inhibitors | AID 2551; also: potency is read from the fitted curve at half-maximal effect; % is scaled to controls: 0 for no effect and ±100 for the full control effect; nearly all actives have a fitted effect of over 60% in size
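ROR gamma transcriptional activity was tracked as Gal4-UAS luciferase output in stably transfected Drosophila Schneider cells, with compound added 1 hr before 700 uM copper sulfate induction and a 20 hr ambient-temperature incubation.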
ELG1 repair inh: inhibitors of ELG1-dependent DNA repair in HEK293T cells; HEK293T ELG1-luciferase reporter, luminescence, 16 h; DNA damage induced by 5-fluorouridine; Potency, µM (series often up to 46.1 µM), without a hit: at the top dose activity change, negative = inhibition, most hits filed as inhibitors; actives 2.3% (n = 330,000); AID 504467; also: potency is read from the fitted curve at half-maximal effect; % is scaled to controls: 0 for no effect and ±100 for the full control effect; nearly all actives have a fitted effect of over 55% in size
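In this reporter screen, reduction of luminescence relative to DMSO vehicle indicated activity. Compounds and 5-fluorouridine were added together to 2,000 cells per well, incubated for 16 hr at 37 °C, then developed with ONE-Glo.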
VP16 counter: Gal4-VP16 reporter inhibition counter-screen | actives 3.5% (n = 310,000) | Drosophila S2 Gal4-VP16 UAS-luciferase, luminescence, 20 h | AID 2546 | Potency, µM (series often up to 53.6 µM), for the others: top-dose activity, negative = inhibition, most hits filed as inhibitors;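 also: Gal4-VP16 expression switched on by copper sulfate through the metallothionein promoter; potency is read from the fitted curve at half-maximal effect; % is scaled to controls: 0 for no effect and ±100 for the full control effect; nearly all actives have a fitted effect of over 50% in size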
ELG1 FLuc counter: luciferase inhibition in cell-free luciferin readout for ELG1 hits; Potency, µM (top dose mostly 46.1 µM), for the others: at the top dose activity change, negative = inhibition, actives largely listed as inhibitors; shares compounds with ELG1 repair inh; actives 3% (n = 350); cell-free firefly luciferase luminescence counter-screen, ViewLux; also: potency is read from the fitted curve at half-maximal effect; % is scaled to controls: 0 for no effect and ±100 for the full control effect
ELG1 Luc conf: inhibits ELG1-dependent DNA repair in HEK293T cells, confirmed | shares compounds with ELG1 repair inh | HEK293T ELG1-luciferase levels, luminescence; cells co-treated with 5-fluorouridine | Potency, µM (series often up to 46.1 µM), inactives show at the top dose activity change, negative = inhibition, hits mostly inhibitors | actives 68% (n = 670) | AID 624248; also: potency is read from the fitted curve at half-maximal effect; % is scaled to controls: 0 for no effect and ±100 for the full control effect; nearly all actives have a fitted effect of over 55% in size
ELG1-Luc MMS: inhibits ELG1-dependent repair under MMS stimulation in HEK293T cells; actives 53% (n = 670); Potency, µM (titrated, usually from 46.1 µM), inactives show at the highest dose activity change, negative = inhibition, actives largely listed as inhibitors; AID 624249; shares compounds with ELG1 repair inh; HEK293T luciferase-tagged ELG1 level, MMS stimulated; also: potency is read from the fitted curve at half-maximal effect; % is scaled to controls: 0 for no effect and ±100 for the full control effect; nearly all actives have a fitted effect of over 60% in size
ELG1 5-FU: confirmation of ELG1 repair inhibitors: viability with 5FU. cell viability with 5-FU, ELG1-dependent repair. shares compounds with ELG1 repair inh. 670 tested, under 10 active. Potency, µM (series often up to 46.1 µM), without a hit: at the highest dose activity change, negative = viability loss, actives largely listed as cytotoxic. AID 624250;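 also: ELG1-luc HEK293T cells cotreated with 5-fluorouridine at 10 µM final; potency is read from the fitted curve at half-maximal effect; viability measured 16 h after compound addition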
ELG1 MMS cell: confirmation of ELG1 repair inhibitors: viability with MMS; AID 624251; Cell viability with MMS, ELG1-dependent DNA repair; actives 33% (n = 670); Potency, µM (top dose mostly 46.1 µM), for inactives: at the highest dose activity change, negative = viability loss, actives largely listed as cytotoxic; shares compounds with ELG1 repair inh;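 also: ELG1-luc HEK293T cells co-treated with 10 µM MMS; potency is read from the fitted curve at half-maximal effect; viability read 16 h after compound addition; % is scaled to controls: 0 for no effect and ±100 for the full control effect; nearly all actives have a fitted effect of over 60% in size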
Cell viab unstim: unstimulated viability counter-screen for ELG1 repair hits. cell viability counter-screen, unstimulated, luminescence. actives 8% (n = 900). Potency, µM (series often up to 45.9 µM), for the others: top-dose activity change, negative = loss of viability, hits mostly cytotoxic. shares compounds with ELG1 repair inh;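 also: potency is read from the fitted curve at half-maximal effect; compound exposure lasted 16 hours before reading; % is scaled to controls: 0 for no effect and ±100 for the full control effect; nearly all actives have a fitted effect of over 55% in size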
FLuc biochem: counter-screen for ELG1 repair inhibitors: firefly luciferase inhibition. shares compounds with ELG1 repair inh. purified firefly luciferase, luminescence counter-screen. Potency, µM (highest dose often 57.5 µM), for inactives: at the highest dose activity, negative = inhibition, usual class: inhibitors. actives 10% (n = 350); also: potency is read from the fitted curve at half-maximal effect; % is scaled to controls: 0 for no effect and ±100 for the full control effect
* hit, by the source's call; ? = inconclusive; nt = no result given. Hits are enriched below; roughly 7.6% of the tested compounds scored in any of these assays. Unless noted, calls follow the shape of the dose curve; as a rule, active = well fitted curve in the direction sought with a large enough effect; inconclusive = small, poorly fitted or top-dose-only effect, or another doubt; inactive = no such curve, though single readings can be large; an effect the other way counts as inactive or inconclusive.

SMILES	Giardia kill	p53 reactivator	BRCA1 expr up	RORgamma inh	ELG1 repair inh	VP16 counter	ELG1 Luc conf	ELG1-Luc MMS	ELG1 5-FU	ELG1 MMS cell	Cell viab unstim	others
ClC(Cl)(Cl)c1nc(N/N=C/c2ccncc2)c2ccccc2n1	2	1%	-20%	?	12%	-13%	nt	nt	nt	nt	nt
CC(C)c1nnc(NC(=O)c2cccc(-n3cnnn3)c2)s1	-1	7%	17%	28%	12%	5%	nt	nt	nt	nt	nt
CC(/C=C/C(=O)NO)=C\[C@@H](C)C(=O)c1ccc(N(C)C)cc1	nt	nt	nt	-12%	nt	-16%	nt	nt	nt	nt	14µM*	ELG1 FLuc counter=119%;FLuc biochem=?
CN1CCN(c2ncnc3scc(-c4ccccc4Cl)c23)CC1	-18	-18%	-45%	-32%	4.1µM*	1%	7.1µM*	16µM*	-10%	-2%	?
COc1cc(OC)c2c(-c3cccc(-c4ccc(N(C)C)cc4)c3)cc(=O)oc2c1	-7	?	-32%	-5%	?	-12%	nt	nt	nt	nt	-13%
CC1CCN(CC(O)COC2CCC(C(C)(C)C)CC2)CC1 (stereo not drawn)	-10	-8%	-26%	11%	5%	-16%	nt	nt	nt	nt	nt
CCc1ccc(OCC(=O)Nc2ccc(-c3nc4ccccc4o3)c(O)c2)cc1	8	2%	?	15%	?	-5%	nt	nt	nt	nt	-2%	ELG1 FLuc counter=15%;FLuc biochem=1%
COc1ccc2[nH]c(=O)c(CN(CCc3ccccc3)C(C)=O)cc2c1	1	-2%	8%	0%	1%	-12%	nt	nt	nt	nt	nt
COc1cccc(-c2cncnc2NCCc2cnc[nH]2)c1	nt	nt	nt	-32%	nt	2%	1.4µM*	?	0%	2%	?
CCOC(=O)c1c(C)[nH]c(C(=O)N2CCc3cc(OC)c(OC)cc3C2)c1C	6	-6%	-56%	nt	1.5µM*	nt	3.5µM*	?	?	-16%	-18%

From PubChem
